This note sets out measurements from PubChem BioAssay.

Experiment [1] deals with PRMT1 (protein arginine N-methyltransferase 1). Put plainly: PRMT1 binders on small-molecule microarrays, primary screen, biochemical, small-molecule microarray, 635 nm fluorescence (AID 1088).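 Also: binding of Prmt1 protein to compounds spotted on small-molecule microarray slides.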 The conditions noted are these: small-molecule microarray binding, higher = more signal.
Experiment [2] is described as follows: yeast growth modulation, basal conditions, primary screen, YJM789 clinical isolate, OD600, 24 h (AID 1089).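 Also: growth of clinical yeast isolate S. cerevisiae YJM 789 seeded 1000 cells per well; test concentration not given here.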 Particulars: S. cerevisiae YJM789 growth, higher = more signal, called active from +8 up or from −8 down.
Experiment [3] in a line: fission yeast growth modulation, primary screen, strain 972, OD600, 24 h, no modulator (AID 1090).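 Also: basal condition with compound alone and no growth modifier present; test concentration not given here.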 The conditions noted are these: S. pombe 972 growth, higher = more signal, called active from +8 up or from −8 down.
Experiment [4] is described as follows: S. cerevisiae growth modulation with rapamycin, primary screen, strain BY4716, OD600, 96 h (AID 1091). Also: test concentration not given here. Particulars: higher = more signal, called active from +8 up or from −8 down.
Experiment [5] deals with Torsin-1A-interacting protein 2 (Homo sapiens) (UniProt Q8NFQ8). Briefly: LULL1 binders on small-molecule microarray, primary screen, cell lysate, human LULL1 lysate, 635/667 nm fluorescence (AID 1092).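 Also: probe is lysate of COS7 cells overexpressing human LULL1; score merges per-feature 667 nm fluorescence with signal-to-noise.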 The conditions noted are these: hLULL1 lysate binding, 635 nm fluorescence, higher = more signal.
Experiment [6] can be described thus: E. coli growth modulation, two-sided OD650, primary screen, E. coli filamentation project, strain DRC41, 24 h (AID 1093).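 Also: MC1000 strain lacking acrAB efflux and sulA so SOS filamentation is blocked; test concentration not given here.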 The conditions noted are these: OD650, 24 h, higher = more signal, called active from +8 up or from −8 down.
Experiment [7] can be described thus: small-molecule microarray binders of probe aLefty2, primary screen, biochemical, biotinylated probe, 635/667 nm fluorescence (AID 1094).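 Also: score merges spot fluorescence near 667 nm with spot signal-to-noise ratio.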 The conditions noted are these: higher = more signal.
The subject of experiment [8] is Noggin (protein binding on small-molecule microarray). Briefly: Noggin binders on small-molecule microarray, primary screen, biochemical, 635/667 nm fluorescence (AID 1095).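 Also: score merges 667 nm feature fluorescence with signal to noise over triplicate slides.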 Particulars: 635 nm fluorescence, higher = more signal.
The target of experiment [9] is Neurogenic locus notch homolog protein 3 (Homo sapiens) (UniProt Q9UM47). Briefly: NOTCH3 binders on small-molecule microarray, primary screen, biochemical, 635/667 nm fluorescence (AID 1096). The conditions noted are these: NOTCH3 binding, 635 nm fluorescence, higher = more signal.
Experiment [10] can be described thus: small-molecule microarray binders of probe aEGFR, primary screen, biochemical, biotinylated probe, 635/667 nm fluorescence (AID 1097).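 Also: probe is a biotinylated anti-EGFR antibody binding compounds printed on slides; score combines fluorescence near 667 nm and signal to noise of each spot.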 Particulars: higher = more signal.

The structures appear in SMILES notation. Calls of active or inactive are those of the source.

Torsin-1A-interacting protein 2 (Homo sapiens), sequence (Q8NFQ8 whole entry, looked up): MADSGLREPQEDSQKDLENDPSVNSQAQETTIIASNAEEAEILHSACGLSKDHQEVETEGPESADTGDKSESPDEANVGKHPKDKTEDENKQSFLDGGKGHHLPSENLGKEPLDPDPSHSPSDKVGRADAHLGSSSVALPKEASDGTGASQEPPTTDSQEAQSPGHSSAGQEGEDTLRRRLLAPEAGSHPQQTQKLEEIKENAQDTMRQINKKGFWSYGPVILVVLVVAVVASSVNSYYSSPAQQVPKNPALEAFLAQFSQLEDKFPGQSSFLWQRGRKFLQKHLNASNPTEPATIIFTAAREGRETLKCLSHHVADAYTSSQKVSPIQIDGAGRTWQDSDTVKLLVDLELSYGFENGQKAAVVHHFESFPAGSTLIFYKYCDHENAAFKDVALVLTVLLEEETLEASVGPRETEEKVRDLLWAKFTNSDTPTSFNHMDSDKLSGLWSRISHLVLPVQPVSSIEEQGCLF
Neurogenic locus notch homolog protein 3 (Homo sapiens), sequence (Q9UM47 whole entry, looked up): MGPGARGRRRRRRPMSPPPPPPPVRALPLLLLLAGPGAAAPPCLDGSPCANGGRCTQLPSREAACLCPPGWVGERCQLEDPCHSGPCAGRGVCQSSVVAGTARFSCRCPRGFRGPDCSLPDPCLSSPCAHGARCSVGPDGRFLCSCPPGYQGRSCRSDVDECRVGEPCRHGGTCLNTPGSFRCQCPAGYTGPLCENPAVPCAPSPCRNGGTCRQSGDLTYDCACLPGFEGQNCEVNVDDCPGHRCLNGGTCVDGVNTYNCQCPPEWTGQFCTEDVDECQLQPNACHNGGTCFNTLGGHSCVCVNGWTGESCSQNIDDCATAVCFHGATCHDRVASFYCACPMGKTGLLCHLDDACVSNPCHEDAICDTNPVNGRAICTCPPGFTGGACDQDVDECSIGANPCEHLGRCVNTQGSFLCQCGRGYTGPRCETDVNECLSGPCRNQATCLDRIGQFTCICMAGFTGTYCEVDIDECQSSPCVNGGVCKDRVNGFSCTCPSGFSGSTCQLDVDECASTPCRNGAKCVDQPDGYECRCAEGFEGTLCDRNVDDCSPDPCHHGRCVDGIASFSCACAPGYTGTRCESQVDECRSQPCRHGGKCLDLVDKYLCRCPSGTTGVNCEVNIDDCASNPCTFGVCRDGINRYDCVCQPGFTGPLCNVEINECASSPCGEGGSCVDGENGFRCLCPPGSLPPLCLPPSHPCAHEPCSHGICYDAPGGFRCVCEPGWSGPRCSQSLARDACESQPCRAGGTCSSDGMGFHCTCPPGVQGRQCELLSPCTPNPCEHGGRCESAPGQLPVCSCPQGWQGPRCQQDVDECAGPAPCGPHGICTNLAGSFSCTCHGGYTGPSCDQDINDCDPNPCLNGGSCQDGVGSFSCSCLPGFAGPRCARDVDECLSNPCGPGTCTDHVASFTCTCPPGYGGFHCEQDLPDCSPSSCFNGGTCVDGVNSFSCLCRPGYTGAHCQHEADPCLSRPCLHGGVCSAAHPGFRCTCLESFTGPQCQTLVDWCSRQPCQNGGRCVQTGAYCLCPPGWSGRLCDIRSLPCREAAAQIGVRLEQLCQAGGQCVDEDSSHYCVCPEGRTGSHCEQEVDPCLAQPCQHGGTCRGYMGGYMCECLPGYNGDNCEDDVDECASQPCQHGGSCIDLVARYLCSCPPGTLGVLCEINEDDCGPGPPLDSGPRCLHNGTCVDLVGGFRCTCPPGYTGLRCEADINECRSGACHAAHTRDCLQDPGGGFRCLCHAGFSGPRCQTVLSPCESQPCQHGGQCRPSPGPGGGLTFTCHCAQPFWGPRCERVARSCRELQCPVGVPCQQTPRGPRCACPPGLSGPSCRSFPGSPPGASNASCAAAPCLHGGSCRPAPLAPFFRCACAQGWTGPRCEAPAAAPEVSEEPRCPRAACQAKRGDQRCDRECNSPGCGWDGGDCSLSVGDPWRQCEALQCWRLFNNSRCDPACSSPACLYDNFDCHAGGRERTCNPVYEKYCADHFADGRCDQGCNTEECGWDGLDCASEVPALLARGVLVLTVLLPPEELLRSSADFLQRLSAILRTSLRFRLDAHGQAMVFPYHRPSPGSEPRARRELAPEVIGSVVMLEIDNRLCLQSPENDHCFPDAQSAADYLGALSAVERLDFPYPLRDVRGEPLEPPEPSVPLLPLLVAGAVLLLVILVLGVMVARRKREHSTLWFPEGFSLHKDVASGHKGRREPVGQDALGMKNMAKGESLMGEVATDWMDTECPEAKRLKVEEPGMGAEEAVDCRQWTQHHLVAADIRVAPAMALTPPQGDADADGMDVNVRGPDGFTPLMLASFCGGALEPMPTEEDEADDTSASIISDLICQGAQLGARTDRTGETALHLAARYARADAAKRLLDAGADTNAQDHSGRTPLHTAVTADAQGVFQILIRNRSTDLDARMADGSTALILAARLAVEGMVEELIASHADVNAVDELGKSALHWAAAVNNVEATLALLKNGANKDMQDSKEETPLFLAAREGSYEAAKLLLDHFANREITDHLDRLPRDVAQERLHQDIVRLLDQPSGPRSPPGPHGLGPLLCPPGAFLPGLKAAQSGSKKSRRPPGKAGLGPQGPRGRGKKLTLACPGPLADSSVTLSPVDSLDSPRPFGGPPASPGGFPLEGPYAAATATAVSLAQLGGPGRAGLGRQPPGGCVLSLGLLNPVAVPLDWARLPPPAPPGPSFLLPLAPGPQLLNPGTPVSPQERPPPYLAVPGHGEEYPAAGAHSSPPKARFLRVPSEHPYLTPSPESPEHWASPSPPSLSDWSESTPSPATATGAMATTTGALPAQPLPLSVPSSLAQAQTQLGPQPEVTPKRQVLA

Turning to `C=CC[C@]1(C(=O)N2CCOCC2)N=C(c2ccc(OCCCO)cc2)O[C@H]1c1ccccc1`, the composite z-score in [1] is 0.74; in [5], 3.56; in experiment [7], -0.0212; in experiment [8] it was -0.243; in experiment [9] it was 0.175; in experiment [10], -0.165. The z-score in experiment [2] was -1.8 (inactive); in [3], -2.42 (inactive); in [4], -1.67 (inactive); in [6], 0.382 (inactive).

As for `O=C1C[C@@](C(=O)NC2CC2)(c2ccc([N+](=O)[O-])cc2)[C@@H](c2ccc(CO)cc2)N1CC12CC3CC(CC(C3)C1)C2`, the composite z-score in experiment [1] was 1.27; in experiment [5], 1.61; in [7], 0.0469; in experiment [8] it was 0.883; in [9], 1.14; in experiment [10], -0.0485. The z-score was -0.632 (inactive) in experiment [2], -1.06 (inactive) in experiment [3], 0.122 (inactive) in [4] and 0.587 (inactive) in [6].

As for `CCCCCN1CC=CC23O[C@@H]4/C=C\CCCOC(=O)C4[C@H]2C(=O)N(CCCCCCO)[C@@H]3C1=O` (stereo not given in full), the composite z-score in experiment [1] is -0.0832; in [5], 3.32; in [7] it was -0.147; in [8], -0.471; in experiment [9] it was -0.0559; in experiment [10] it was 0.0538. For the same molecule, the z-score in experiment [2] was -3.85 (inactive); in [3], -2.83 (inactive); in [4] it was -2.64 (inactive); in experiment [6] it was 1.61 (inactive).

On to `CC(C)C(=C=CC[C@H](O)c1cccc(OCCO)c1)C[C@H](O)COCc1ccccc1`, for which the composite z-score was 0.975 in experiment [1]; 1.92 in [5]; -0.0616 in [7]; 0.551 in experiment [8]; -0.243 in experiment [9]; -0.081 in [10]. The z-score was -0.0398 (inactive) in experiment [2], 0.299 (inactive) in experiment [3], -0.623 (inactive) in [4] and 0.299 (inactive) in [6].

With `Cc1ccc(S[C@]2(C(=O)NCc3ccccc3)CC(=O)N(Cc3ccccc3Cl)[C@@H]2c2ccc(CO)cc2I)cc1`, the composite z-score in experiment [1] was 1.08; in experiment [5] it was 1.65; in experiment [7] it was 0.114; in [8] it was -1.07; in [9], -0.109; in experiment [10] it was -0.168. The z-score is -3.68 (inactive) in [2], -3.05 (inactive) in [3], 0.103 (inactive) in experiment [4] and -0.592 (inactive) in experiment [6].

Take `CCCN1C(=O)[C@@]2(CCC(=O)OC(C)(C)C)N=C(c3ccc(OCCCO)cc3)O[C@H]2c2ccccc21`: the composite z-score is 1.56 in experiment [1]; 2.64 in experiment [5]; 0.0272 in experiment [7]; 1.82 in experiment [8]; 0.518 in experiment [9]; -0.0371 in experiment [10]. In addition, the z-score in experiment [2] is -1.25 (inactive); in experiment [3] it was -1.19 (inactive); in [4] it was 1.51 (inactive); in [6], 1.2 (inactive).

For `COCCOC(=O)N1C(=O)[C@@]2(c3ccccc31)[C@H](C(=O)Nc1nc3ccccc3s1)[C@H]1C(=O)O[C@H](c3ccccc3)[C@H](c3ccccc3)N1[C@@H]2c1ccc(OCCO)cc1`, the composite z-score in experiment [1] was 1.54; in [5], 3.23; in experiment [7], -0.0767; in experiment [8], 1.76; in experiment [9], 1.13; in experiment [10], -0.0581. The z-score is 1.13 (inactive) in experiment [2], 1.36 (inactive) in [3], 3.37 (inactive) in experiment [4] and 1.07 (inactive) in experiment [6].

For the molecule `CCCCC=C[C@@H](NC(=O)c1ccco1)c1ccccc1`, the composite z-score is -0.568 in experiment [1]; 0.539 in experiment [5]; -0.0251 in experiment [7]; 0.103 in [8]; 0.657 in [9]; 0.0836 in experiment [10]. In addition, the z-score in [2] was 0.529 (inactive); in [3], 1 (inactive); in experiment [4], 1.92 (inactive); in [6], -0.675 (inactive).

In the case of `COCCOC(=O)N1C(=O)[C@@]2(c3cc(C#CCNC(N)=O)ccc31)[C@H](C(=O)N1CCN(c3ncccn3)CC1)[C@H]1C(=O)O[C@H](c3ccccc3)[C@H](c3ccccc3)N1[C@@H]2c1ccccc1OCCO`, the composite z-score is 1.47 in experiment [1]; 1.79 in [5]; 0.181 in [7]; 0.808 in [8]; 1.12 in experiment [9]; -0.0286 in experiment [10]. Moreover, the z-score in experiment [2] was 2.12 (inactive); in [3], 1.71 (inactive); in [4] it was 4.95 (inactive); in experiment [6], 1.72 (inactive).

As for `CCCNC(=O)[C@@H]1c2ccccc2C(=O)N(Cc2ccccc2)[C@H]1c1ccc(CO)cc1`, the composite z-score in experiment [1] is 0.577; in [5] it was 2.12; in experiment [7], 0.0553; in experiment [8], -0.344; in experiment [9] it was 0.0163; in experiment [10] it was -0.152. Besides, the z-score was 0.288 (inactive) in experiment [2], -0.45 (inactive) in experiment [3], 0.633 (inactive) in experiment [4] and -1.04 (inactive) in experiment [6].

Consider `Cc1cc(C)c(C(O)C2C=CC3C(=O)N(c4ccccc4)C(=O)C3N2Nc2ccc(C#N)cc2)c(C)c1` (stereo not given), for which the composite z-score in experiment [1] is 1.12; in experiment [5], 3.52; in experiment [7] it was 0.512; in experiment [8], -0.0482; in [9], 1.05; in [10], 0.0905. Moreover, the z-score was 0.674 (inactive) in [2], 0.788 (inactive) in [3], 2.16 (inactive) in experiment [4] and 0.111 (inactive) in [6].

Take `C=CCNC(=O)[C@@H]1[C@H]2C(=O)O[C@H](c3ccccc3)[C@H](c3ccccc3)N2[C@H](c2ccccc2OCCO)[C@@]12C(=O)Nc1ccc(C#CC3=CCCCC3)cc12`: the composite z-score is 1.55 in experiment [1]; 2.75 in experiment [5]; 0.058 in [7]; 0.983 in [8]; 1.11 in experiment [9]; -0.0185 in [10]. Also, the z-score in experiment [2] is 1.05 (inactive); in experiment [3], -3.5 (inactive); in experiment [4] it was 2.87 (inactive); in experiment [6], 1.47 (inactive).

On to `CCC(CC)C(O)C1C=CC2C(=O)N(c3ccccc3)C(=O)C2N1Nc1ccc(C#N)cc1` (stereo not given), for which the composite z-score in experiment [1] is 1.55; in [5], 3.2; in experiment [7] it was 0.615; in experiment [8], -0.136; in [9], 1.04; in [10], 0.334. Besides, the z-score in experiment [2] is -0.295 (inactive); in experiment [3], 0.621 (inactive); in experiment [4], 1.28 (inactive); in [6] it was -0.279 (inactive).

For `C[C@]1(C(=O)NCc2ccccc2)c2ccccc2C(=O)N(Cc2cc(F)cc(C(F)(F)F)c2)[C@H]1c1ccc(CO)cc1`, the composite z-score in experiment [1] is 0.113; in [5] it was 2.68; in experiment [7], -0.0508; in experiment [8] it was -1.67; in experiment [9], -1.37; in experiment [10] it was -0.253. Also, the z-score in experiment [2] is 0.328 (inactive); in [3], -0.325 (inactive); in experiment [4], -0.0212 (inactive); in experiment [6], 0.808 (inactive).

For `N#Cc1ccc(NN2C(C(O)c3ccc([N+](=O)[O-])cc3)C=CC3C(=O)N(c4ccccc4)C(=O)C32)cc1` (stereo not given), the composite z-score was 0.698 in experiment [1]; 3.29 in [5]; 0.0478 in [7]; -0.299 in experiment [8]; 1.06 in [9]; 0.0478 in experiment [10]. For the same molecule, the z-score in experiment [2] is -0.0094 (inactive); in experiment [3] it was 1.2 (inactive); in experiment [4] it was 1.39 (inactive); in experiment [6], -1.75 (inactive).
